# Whole data set: some 8,300 sequences, median “log2 fold change of degron read counts, EGFP-low vs EGFP+ sorted cells (limma voom), compound-induced degradation” near -1.1, cut for the highest 2% near 3.2. The list comes from a sample in which the highest values are over-represented; it also holds similar and randomly drawn sequences.
# T1: CRBN, Q96SW2
# T1 chain: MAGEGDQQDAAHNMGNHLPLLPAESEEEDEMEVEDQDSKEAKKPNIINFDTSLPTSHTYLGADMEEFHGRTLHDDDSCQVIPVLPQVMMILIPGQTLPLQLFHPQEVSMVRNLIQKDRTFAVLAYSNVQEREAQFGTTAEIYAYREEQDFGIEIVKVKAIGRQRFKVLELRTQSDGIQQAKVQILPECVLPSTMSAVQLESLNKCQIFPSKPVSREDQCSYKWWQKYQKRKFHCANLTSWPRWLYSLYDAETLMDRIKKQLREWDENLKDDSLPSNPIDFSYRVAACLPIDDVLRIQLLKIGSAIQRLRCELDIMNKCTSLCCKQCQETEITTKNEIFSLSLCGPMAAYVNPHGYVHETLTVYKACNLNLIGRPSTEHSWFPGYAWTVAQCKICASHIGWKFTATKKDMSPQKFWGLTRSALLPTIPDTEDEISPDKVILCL
# B1: 46F_47G_49P_50Q_52G_53A_54L_55F_67L_, Q9UKT9 (peptide)
# chain: FGCPQCGALFTQKGNLLRHIKL
# B2: 46F_47S_49D_50I_52G_53A_54K_55F_67L_, Q9UKT9 (peptide)
# chain: FSCDICGAKFTQKGNLLRHIKL
# B3: 46F_47R_49P_50V_52G_53A_54V_55F_67L_, Q9UKT9 (peptide)
# chain: FRCPVCGAVFTQKGNLLRHIKL
# B4: 46F_47K_49S_50V_52G_53H_54M_55F_67L_, Q9UKT9 (peptide)
# chain: FKCSVCGHMFTQKGNLLRHIKL
# B5: 46L_47I_49N_50Q_52G_53F_54D_55C_67L_, Q9UKT9 (peptide)
# chain: LICNQCGFDCTQKGNLLRHIKL
# B6: 46F_47Y_49D_50I_52G_53A_54M_55F_67L_, Q9UKT9 (peptide)
# chain: FYCDICGAMFTQKGNLLRHIKL
# B7: 46F_47R_49N_50Q_52G_53H_54N_55F_67L_, Q9UKT9 (peptide)
# chain: FRCNQCGHNFTQKGNLLRHIKL
# B8: 46F_47Q_49N_50V_52G_53A_54P_55F_67L_, Q9UKT9 (peptide)
# chain: FQCNVCGAPFTQKGNLLRHIKL
# B9: 46F_47R_49D_50V_52G_53A_54P_55F_67L_, Q9UKT9 (peptide)
# chain: FRCDVCGAPFTQKGNLLRHIKL
# B10: 46F_47V_49D_50V_52G_53A_54P_55F_67L_, Q9UKT9 (peptide)
# chain: FVCDVCGAPFTQKGNLLRHIKL
# B11: 46F_47F_49D_50V_52G_53A_54P_55F_67L_, Q9UKT9 (peptide)
# chain: FFCDVCGAPFTQKGNLLRHIKL
# B12: 46F_47F_49P_50V_52G_53A_54P_55F_67L_, Q9UKT9 (peptide)
# chain: FFCPVCGAPFTQKGNLLRHIKL
# B13: 46F_47R_49P_50V_52G_53A_54P_55F_67L_, Q9UKT9 (peptide)
# chain: FRCPVCGAPFTQKGNLLRHIKL
# B14: 46F_47F_49N_50V_52G_53A_54P_55F_67L_, Q9UKT9 (peptide)
# chain: FFCNVCGAPFTQKGNLLRHIKL
# B15: 46F_47L_49N_50V_52G_53A_54P_55F_67L_, Q9UKT9 (peptide)
# chain: FLCNVCGAPFTQKGNLLRHIKL
# B16: 46F_47R_49N_50V_52G_53A_54P_55F_67L_, Q9UKT9 (peptide)
# chain: FRCNVCGAPFTQKGNLLRHIKL
# B17: 46F_47G_49D_50V_52G_53A_54P_55F_67L_, Q9UKT9 (peptide)
# chain: FGCDVCGAPFTQKGNLLRHIKL
# B18: 46F_47Q_49D_50V_52G_53A_54P_55F_67L_, Q9UKT9 (peptide)
# chain: FQCDVCGAPFTQKGNLLRHIKL
# B19: 46F_47Q_49P_50V_52G_53A_54P_55F_67L_, Q9UKT9 (peptide)
# chain: FQCPVCGAPFTQKGNLLRHIKL
# B20: 46F_47N_49E_50I_52G_53A_54L_55F_67L_, Q9UKT9 (peptide)
# chain: FNCEICGALFTQKGNLLRHIKL
# B21: 46F_47D_49E_50I_52G_53A_54Y_55F_67L_, Q9UKT9 (peptide)
# chain: FDCEICGAYFTQKGNLLRHIKL
# B22: 46F_47T_49N_50I_52G_53A_54M_55F_67L_, Q9UKT9 (peptide)
# chain: FTCNICGAMFTQKGNLLRHIKL
# B23: 46F_47D_49N_50Q_52G_53H_54N_55F_67L_, Q9UKT9 (peptide)
# chain: FDCNQCGHNFTQKGNLLRHIKL
# B24: 46F_47F_49N_50Q_52G_53R_54D_55F_67L_, Q9UKT9 (peptide)
# chain: FFCNQCGRDFTQKGNLLRHIKL
# B25: 46F_47G_49N_50Q_52G_53H_54I_55F_67L_, Q9UKT9 (peptide)
# chain: FGCNQCGHIFTQKGNLLRHIKL
# B26: 46F_47V_49P_50Q_52G_53A_54S_55F_67L_, Q9UKT9 (peptide)
# chain: FVCPQCGASFTQKGNLLRHIKL
# B27: 46F_47M_49E_50I_52G_53A_54N_55F_67L_, Q9UKT9 (peptide)
# chain: FMCEICGANFTQKGNLLRHIKL
# B28: 46L_47C_49N_50Q_52G_53F_54F_55C_67L_, Q9UKT9 (peptide)
# chain: LCCNQCGFFCTQKGNLLRHIKL
# Target: T1, CRBN, Q96SW2
# Assay: log2 fold change of degron read counts, EGFP-low vs EGFP+ sorted cells (limma voom), compound-induced degradation; higher = more compound-induced degradation of the degron-EGFP fusion; degrons are variants of IKZF1/3 zinc finger 2; compound dose not given here
# Conditions: Jurkat, 18 h
# [1] = compound: compound 19 (5-tert-butyl-thalidomide)
# [2] = compound: compound 22 (5-morpholino-thalidomide)
# [3] = compound: compound 33 (diphenyl IMiD analogue)
# 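Note: pooled lentiviral library of zinc finger degron-EGFP fusions in mCherry-positive Jurkat cells, FACS-sorted after compound exposure, with degron abundance counted by next-generation sequencing.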
Sequence,log2 fold change of degron read counts [1],log2 fold change of degron read counts [2],log2 fold change of degron read counts [3],log2 fold change of degron read counts (compound: thalidomide)
B1,0.741,-1.93,1.28,-2.08
B2,1.91,1.04,-1.63,0.394
B3,-1.2,-0.699,1.54,1.18
B4,-3.17,-3,-3.02,-2.7
B5,-3.41,-3.2,-2.9,-2.97
B6,2.46,1.99,0.476,-1.55
B7,-2.02,-3.14,-2.79,-2.26
B8,0.618,2.01,0.742,2.69
B9,2.07,3.3,3.21,2.88
B10,-0.0613,2.93,1.05,2.09
B11,2.96,1.95,0.307,-0.766
B12,3.53,2.84,2.23,1.5
B13,3.29,3.62,3.27,3.51
B14,2.8,1.44,0.47,-0.472
B15,-0.289,0.405,1.47,1.32
B16,2.26,2.96,2.94,2.77
B17,-1.15,-2.27,-2.07,-2.21
B18,0.996,2.11,-0.0653,2.48
B19,3.11,3.34,2.34,3.87
B20,0.13,-1.53,-0.743,-1.13
B21,-0.0199,-1.26,-0.229,-0.2
B22,-1.09,-0.0854,0.875,0.88
B23,-2.11,-2.61,-2.32,-2.04
B24,-2.83,-3.38,-3.07,-2.85
B25,-1.45,-1.99,-2.4,-1.44
B26,-1.71,0.559,0.703,1.25
B27,-0.123,0.396,2.76,1.56
B28,-1.18,-1.17,-1.27,-0.874

# From the supplement of paper PMC12645437, “Orthogonal IMiD-Degron Pairs Induce Selective Protein Degradation in Cells” (ACS Chemical Biology, 2025)
